For 43 sequences, binding signal results are on record in PMC10726135, “HNF4α isoforms regulate the circadian balance between carbohydrate and lipid metabolism in the liver”.

In all, about 18,000 sequences were measured (“log2 normalized intensity”: median about 0.39, highest 2% from about 6.6 on). Many of the other results were omitted from the sample, so the highest values are more common in it than they were.

For the experiment, the target named is T1, HNF4alpha2 (COS-7 nuclear extract) (Homo sapiens, UniProt P41235 1-474).
T1 sequence: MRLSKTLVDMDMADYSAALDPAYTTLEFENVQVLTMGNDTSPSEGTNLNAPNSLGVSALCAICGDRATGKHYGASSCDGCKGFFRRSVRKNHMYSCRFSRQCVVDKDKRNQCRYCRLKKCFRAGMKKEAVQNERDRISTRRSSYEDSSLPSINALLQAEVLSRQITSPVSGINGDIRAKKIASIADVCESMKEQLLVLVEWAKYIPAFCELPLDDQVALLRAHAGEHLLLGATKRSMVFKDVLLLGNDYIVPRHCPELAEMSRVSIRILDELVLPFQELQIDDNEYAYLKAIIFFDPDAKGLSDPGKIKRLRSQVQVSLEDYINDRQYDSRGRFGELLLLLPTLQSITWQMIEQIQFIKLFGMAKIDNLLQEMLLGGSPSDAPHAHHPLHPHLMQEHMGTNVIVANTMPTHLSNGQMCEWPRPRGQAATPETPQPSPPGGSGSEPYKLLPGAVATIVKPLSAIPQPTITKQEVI
Description: protein-binding microarray; COS-7 nuclear extract on double-stranded Agilent 4x180k PBM; binding buffer, salt, pH and temperature not given in the material; high values mean tight binding. To be noted: chain copies: 2; label: 3' end of strand 1 on the slide; dsDNA, one strand shown. An outline of the steps:
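COS-7 cells were transiently transfected by CaPO4 with an expression vector for a human HNF4α isoform, and nuclear extracts were prepared from them. The extracts were applied to a custom Agilent SurePrint G3 4x180k array of double-stranded ~60-nt oligonucleotides, with ~44,000 test sequences spotted in quadruplicate. An Agilent G2565CA scanner imaged bound HNF4α at 2-µm resolution. Binding signal is the background-corrected, normalized gProcessedSignal from Agilent software.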
Regarding “TCTGGGATGTTGGGAGGAGTGGACTTTGATGCCTAGGGAGATTAGAGTATCGGTCGA”, the binding signal is 5.99 log2 normalized intensity.
The result for “CGCCGGGCGCCGCTCTGAGTGACCTTTCACGCCTAGGGAGATTAGAGTATCGGTCGA” reads 4.57 log2 normalized intensity.
The result for “ACTGCCTGACCCCAAGTAATAGCCGTTTCTGCCTAGGGAGATTAGAGTATCGGTCGA” reads 1.07 log2 normalized intensity; that for “GACCAGGTTGTGAGGGAGGGCACAGGCAACGCCTAGGGAGATTAGAGTATCGGTCGA”, -0.298 log2 normalized intensity.
The result for “GCTTCTCTTGGACCTCAATGTGCTCATCCAGCCTAGGGAGATTAGAGTATCGGTCGA” reads 0.722 log2 normalized intensity; that for “GACATGCAGTATGGGGACTTTGGACTCCTGGCCTAGGGAGATTAGAGTATCGGTCGA”, 7.53 log2 normalized intensity; that for “TCCTCCCCTCCCCTCCCCCCACTCAAAATAGCCTAGGGAGATTAGAGTATCGGTCGA”, 6.79 log2 normalized intensity.
Consider “TGGGGTCTCGCTGCTTCGGCCTTTGACCTCGCCTAGGGAGATTAGAGTATCGGTCGA”, for which the binding signal was 7.94 log2 normalized intensity.
To “AGGCTGGGGCCCCATCGACCTTTGCTCCCGGCCTAGGGAGATTAGAGTATCGGTCGA” belongs 9.6 log2 normalized intensity.
Regarding “GAGGAGTGGCCATGATGCCATCTGGTGAAGGCCTAGGGAGATTAGAGTATCGGTCGA”, the binding signal is -0.987 log2 normalized intensity.
The result for “GGTGGACTTTGGCCGTGAAGCCGTCCTGTCGCCTAGGGAGATTAGAGTATCGGTCGA” reads 5.03 log2 normalized intensity.
To “TCTGCCTTTTATCTATTTGTCGCCTCTGACGCCTAGGGAGATTAGAGTATCGGTCGA” belongs 0.141 log2 normalized intensity.
The result for “CACTGCACCTGCCTGAACAAGTCCAGTGACGCCTAGGGAGATTAGAGTATCGGTCGA” reads -0.89 log2 normalized intensity.
In the case of “TTCAGCCATTTTATGACCATGAGGTGACGGGCCTAGGGAGATTAGAGTATCGGTCGA”, the binding signal is 1.6 log2 normalized intensity.
To “AATGTGCCCTTTGACCTCTCTCTCCTAACTGCCTAGGGAGATTAGAGTATCGGTCGA” belongs 6.48 log2 normalized intensity.
To “CTTTGGAACCTGCCCTCTGTCCCATGGTGTGCCTAGGGAGATTAGAGTATCGGTCGA” belongs 2.48 log2 normalized intensity; to “TCCCTTGCTCCACCCTTCTATCCCCTTATCGCCTAGGGAGATTAGAGTATCGGTCGA”, 2.8 log2 normalized intensity; to “CCATGGTAAGAACTACAGTTGACCTTTGAAGCCTAGGGAGATTAGAGTATCGGTCGA”, 7.38 log2 normalized intensity.
To “GAATTTGGACTTTGCACTAAAAGCCATGAGGCCTAGGGAGATTAGAGTATCGGTCGA” belongs 5.86 log2 normalized intensity; to “CAGGGGTCATCAGATAGATGGTCAGTGAACGCCTAGGGAGATTAGAGTATCGGTCGA”, 1.44 log2 normalized intensity.
Consider “GTCTAGATGCTGGGCAGCTTGTGTGCGTTTGCCTAGGGAGATTAGAGTATCGGTCGA”, for which the binding signal was found to be 1.56 log2 normalized intensity.
The result for “GTAACCTTTGCCCCCCAAGTTGAAGCCATCGCCTAGGGAGATTAGAGTATCGGTCGA” reads 5.16 log2 normalized intensity; that for “ACCTTGTGCAGTATCCCAGGGACTTACTCAGCCTAGGGAGATTAGAGTATCGGTCGA”, -0.811 log2 normalized intensity.
As for “TATTTAGACTCAGCATGTCTTCTGACCTTTGCCTAGGGAGATTAGAGTATCGGTCGA”, the binding signal is 6.51 log2 normalized intensity.
In the case of “TTAGCTATCAGTGTTGACCTCTGGACCTCAGCCTAGGGAGATTAGAGTATCGGTCGA”, the binding signal was found to be 6.97 log2 normalized intensity.
To “CACTGGCTCTGGGGTCAAAGTCCCCTGAGCGCCTAGGGAGATTAGAGTATCGGTCGA” belongs 7.16 log2 normalized intensity; to “CTTTGTTTACTTAACCTTTGATCATATGCAGCCTAGGGAGATTAGAGTATCGGTCGA”, 5.18 log2 normalized intensity; to “GGCCAGGTGGGCTGCTCCCAGTGCCCTTTGGCCTAGGGAGATTAGAGTATCGGTCGA”, 3.73 log2 normalized intensity.
To “CAACTGGTATGTTAGATTAGTGTGCAGCTTGCCTAGGGAGATTAGAGTATCGGTCGA” belongs 0.891 log2 normalized intensity; to “GACATTCCTTCAGCGTGAACTTTGACATGAGCCTAGGGAGATTAGAGTATCGGTCGA”, 5.5 log2 normalized intensity.
The result for “TGGTTAGGTATTTTAAGTCACCAGATGAGAGCCTAGGGAGATTAGAGTATCGGTCGA” reads 0.217 log2 normalized intensity; that for “AAATCTGCCCAACCTTTGCCCCTGGAGGGAGCCTAGGGAGATTAGAGTATCGGTCGA”, 3.74 log2 normalized intensity.
In the case of “TCTTTAGGCCAAACAAAAATATGGACTTTGGCCTAGGGAGATTAGAGTATCGGTCGA”, the binding signal stood at 5.84 log2 normalized intensity.
To “CGGCTTGCGTCCCCAGGTGAACTCAGTCCTGCCTAGGGAGATTAGAGTATCGGTCGA” belongs 1.21 log2 normalized intensity; to “TGAGCAGGCAGTGTCACAGAAATCATGTAGGCCTAGGGAGATTAGAGTATCGGTCGA”, 0.722 log2 normalized intensity; to “GTTATCTAATGGAGAGGATGGGGACAAAGGGCCTAGGGAGATTAGAGTATCGGTCGA”, 1.47 log2 normalized intensity.
The result for “AATGATTGCATAATCTGGCTCCAAAGTCTAGCCTAGGGAGATTAGAGTATCGGTCGA” reads 2.2 log2 normalized intensity.
The result for “TCTCTCCCTCCTCCTTTTTTTCCCCTCCCTGCCTAGGGAGATTAGAGTATCGGTCGA” reads 4.61 log2 normalized intensity; that for “CTGTACACTTACAAGTGTACAAAGGTCACTGCCTAGGGAGATTAGAGTATCGGTCGA”, 7.61 log2 normalized intensity; that for “CCTTTGGTGCCTCTTTTTTCTTGTTGACTTGCCTAGGGAGATTAGAGTATCGGTCGA”, 2.44 log2 normalized intensity.
For the sequence “TTTGGCCCCCAGAGCCCCGTGTCTCCCTACGCCTAGGGAGATTAGAGTATCGGTCGA”, the binding signal was determined as 4.6 log2 normalized intensity.
As to “TTTTCTTGGACTTTGGTCATCCTTTACTTTGCCTAGGGAGATTAGAGTATCGGTCGA”, the binding signal was 6.04 log2 normalized intensity.
Turning to “AGAACAAACAATGGTTTGGGACAAAGTTTGGCCTAGGGAGATTAGAGTATCGGTCGA”, the binding signal amounted to 0.489 log2 normalized intensity.
